# Assay results from the supplement of paper PMC4466236.
# In all, about 33,000 sequences were measured (“E-score (dimensionless, -0.5 to 0.5)”: median about -0.058, highest 2% from about 0.35 on). Only a selection was taken, and the highest values are over-represented in it overall.
# Test system: MvaT
# Assay: PBM 8-mer E-score (mean of HK and ME arrays) (E-score (dimensionless, -0.5 to 0.5)); higher = stronger relative binding preference
# In short: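 Full-length P. aeruginosa MvaT carrying an N-terminal glutathione S-transferase tag was tested by protein binding microarray following a previously described protocol. Two universal double-stranded 60-mer arrays, ME and HK, were used, each with a constant 25-mer primer region and a variable 35-mer region covering all 8-mers. The rank-based E-score is the mean of the two arrays, parsed with a custom script. Its range runs from -0.5 to 0.5 for each 8-mer.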
row,Sequence,PBM 8-mer E-score
1,AAAATACA,0.25
2,CTCCCTAA,-0.204
3,ACATTTAA,0.388
4,ATAGTTAA,0.339
5,TACATTAA,0.38
6,GTGTTATA,0.32
7,CGGTAGCC,-0.317
8,CCACGCGC,-0.112
9,CATATGCA,0.164
10,CGACCCAA,-0.0201
11,TACCATAA,0.271
12,CCTGGCAG,-0.209
13,TGTTAAAA,0.25
14,TAATATTA,0.474
15,AACCCATT,0.0496
16,CAACCCGA,-0.0421
17,AAGTTTAC,0.157
18,AAATTATC,0.318
19,CTGATGCC,-0.231
20,AAGTAATG,0.276
21,CTTATAAG,0.394
22,GCTATATA,0.402
23,TGTAAAAA,0.208
24,ATAACCTA,0.182
25,ATCGACAC,-0.0169
26,GTTGGGGA,-0.0857

row,Sequence,PBM 8-mer E-score
1,GGATATAA,0.307
2,AATCTCGG,0.0949
3,AACTAGTG,0.19
4,ATATAGTA,0.399
5,CCTGGTTC,-0.254
6,AAGTTCCA,0.2
7,AGTATTTG,0.308
8,CCTTAAAA,0.0816
9,TACATATA,0.402
10,CGGTAAGC,-0.0976
11,CAGAAGGC,-0.229
12,TAAAATTA,0.288
13,CAACCCTG,-0.133
14,GCCACACC,-0.0459
15,CACTTAAA,0.0563
16,CTTAAAAA,0.163
17,AACTCTTA,0.21
18,TTATTAAA,0.409
19,CTATAAAA,0.171
20,AAATATCT,0.277
21,ATTTTAAA,0.383
22,ATCTATAG,0.146
23,ATATTTAG,0.342
24,AGTAATAG,0.213
25,TCATGTAA,0.119
26,GTTATTCA,0.236

row,Sequence,PBM 8-mer E-score
1,ACTTATAA,0.419
2,CATATTTC,0.26
3,AGACGCGA,0.0502
4,GAATAATA,0.446
5,GATTATGC,0.148
6,AATATACT,0.421
7,AATTAAAA,0.373
8,AAAGAGTC,0.0357
9,GAATATGC,0.119
10,TCCTAACA,0.0526
11,CATATTCG,0.173
12,CCCGGATA,-0.0749
13,AAAAGTGC,0.142
14,ATTCGGTG,-0.00558
15,GGGCCGAC,-0.267
16,CTCTATAA,0.081
17,TGATTAAA,0.27
18,AAACTATA,0.334
19,ACGTTAGC,-0.113
20,AGCTGGTA,-0.107
21,ATATTATA,0.477
22,CGCGTCCC,-0.132
23,AAATTAGA,0.191
24,AGTAATAC,0.297
25,CTGATTAA,0.278
26,CGATAGTC,-0.0515

row,Sequence,PBM 8-mer E-score
1,CTAAATAC,0.232
2,CATTAGTA,0.191
3,TCTATAAA,0.103
4,CAGAAAGA,0.0379
5,TAACAATA,0.394
6,ATAACTAG,0.27
7,CAAGTATA,0.373
8,AATATATC,0.445
9,CCTGAATA,0.0626
10,AATAGAGA,0.217
11,AGGCCATG,-0.221
12,GCATAATA,0.339
13,AGTATTAA,0.328
14,CAGTAGCA,0.0532
15,CGTTTAAA,0.317
16,AAACTAAA,0.357
17,CCAGATGG,-0.281
18,AATATTAG,0.394
19,ATATCTAG,0.252
20,CGCCCAAC,-0.0513
21,AAGAGAAT,0.126
22,ACCCGTCG,-0.0362
23,ATACGGCG,-0.11
24,AACAACTT,0.358
25,GTATAAAA,0.216
26,ATACAAAG,0.27

row,Sequence,PBM 8-mer E-score
1,AGTCATTA,0.14
2,CTTCGTGC,-0.0984
3,ATAATTAG,0.429
4,GAAACAAA,0.271
5,CGAATAAA,0.254
6,AACCTGCT,-0.0689
7,GAATATCC,0.0901
8,AGTATTTA,0.33
9,GATATGTA,0.282
10,AACATTAG,0.234
11,AAAGCCTA,0.125
12,TTAAATAA,0.445
13,AGATCTCG,-0.173
14,CCACCCTA,0.0237
15,ATAAATCC,0.25
16,CTATAGTC,-0.0729
17,AATATTAC,0.372
18,GAAACTTA,0.235
19,AGGCAGAA,-0.226
20,CAGGAGAG,-0.196
21,AACTAAAG,0.202
22,GTACTATA,0.329
23,AGTAGGAT,-0.047
24,AAAAATAT,0.377
25,ATCTGCAT,0.0581
26,TCCGTCAA,-0.111

row,Sequence,PBM 8-mer E-score
1,GAGAGTAC,-0.0129
2,GCAATTTA,0.307
3,CAGACGGA,-0.156
4,AAACAATC,0.06
5,TATTAACA,0.437
6,AGATACCC,-0.0322
7,ATGTCGAC,0.0419
8,ACTATTTG,0.258
9,AACATATG,0.254
10,ACGGGGAT,-0.00987
11,ACTTATAC,0.326
12,ACTGGAAG,-0.0943
13,AATTACTA,0.323
14,GATACCGA,0.0372
15,TAAGTTAA,0.426
16,CCCTTTCC,-0.188
17,GTTATACA,0.281
18,CCACCTCG,-0.129
19,AGTTTAAA,0.378
20,AATAAATG,0.33
21,ATAACTAC,0.272
22,CATTAATC,0.341
23,ATACAATA,0.372
24,AATATTTC,0.404
25,TCAAGTGA,-0.00408
26,TAGTTACA,0.247

row,Sequence,PBM 8-mer E-score
1,TAAAAATA,0.3
2,GAATTATA,0.374
3,AATATAAC,0.42
4,CTTAATAA,0.385
5,ACCTATGG,-0.149
6,AATAACCT,0.228
7,TATAAAAA,0.371
8,AGAAAGGC,-0.118
9,CTATAATA,0.42
10,GTATCTTA,0.194
11,CGCCCCTC,-0.202
12,CGGTCCGA,-0.24
13,GGGTGCAA,-0.0874
14,CTTATTGC,0.178
15,GAAATTAA,0.331
16,AGATAGAT,0.152
17,CGAATATA,0.355
18,GCGTGTAC,-0.107
19,CCAATTCA,-0.0716
20,ATTTATGG,0.204
21,AATAAAGT,0.372
22,AGTATAAC,0.36
23,GTACATGA,0.066
24,ATAGTCAA,0.165
25,GTTTTTCA,0.0388
26,CGTTGGCC,-0.25

row,Sequence,PBM 8-mer E-score
1,GAAAAATA,0.317
2,ATGTCAAC,0.0323
3,GGATAAGA,0.0379
4,AATGTGAG,0.0855
5,ACTTTAAC,0.326
6,GCAAGTTA,0.34
7,CCCGTACA,-0.0141
8,ACCTGCAC,-0.11
9,AAAGTTAC,0.212
10,GGCGGAAC,-0.146
11,GTGAGCTA,-0.209
12,CCTGGGTC,-0.264
13,ATTAAAAC,0.301
14,AGTAATTG,0.293
15,GTATATAA,0.401
16,AGTGCCGA,-0.0895
17,GAGGAATC,-0.0683
18,ATATCGAG,0.208
19,AATTATGA,0.317
20,GTAATAAA,0.333
21,AAATATAA,0.442
22,AGCATATC,-0.0071
23,CATTATAG,0.277
24,AGAGGCGC,-0.328
25,CACAACCG,-0.028
26,ATTATAAA,0.462

row,Sequence,PBM 8-mer E-score
1,GCTGCTAA,-0.101
2,AAATTTCA,0.241
3,ACTGGAAT,0.118
4,AATTACAA,0.367
5,ACTGTTAT,0.306
6,AATTGAGC,0.0577
7,AACATATA,0.419
8,AATAATAG,0.402
9,ATTACTTA,0.334
10,GTCGAGAA,-0.0478
11,AAATAAGC,0.275
12,GATACAAA,0.247
13,GAAAATAA,0.349
14,AAGTTATC,0.256
15,CGAGGTAC,-0.301
16,CCCGGTTA,0.00633
17,AATAAATA,0.434
18,ATTCTTGC,0.0322
19,ATAAGTAA,0.371
20,ATTATATC,0.444
21,CTATGTTA,0.278
22,GAGACCAC,-0.107
23,AATAATCC,0.26
24,TAATTATA,0.462
25,ATTATAAC,0.415
26,ATACAAAA,0.304

row,Sequence,PBM 8-mer E-score
1,ATTGAAAT,0.27
2,AAGTAATA,0.379
3,TCCTACGA,-0.0392
4,CGTATAAG,0.147
5,AGAAATCA,-0.0327
6,GAATAAAC,0.192
7,GGGTATTA,0.288
8,CTCATTAA,0.196
9,CGAACAAC,0.0607
10,CTATTAAC,0.315
11,GCCTAGCC,-0.187
12,AATTACAG,0.268
13,GGGATTAA,0.144
14,TACTCCAA,0.097
15,GAAGTATA,0.263
16,GTATATAC,0.41
17,CGTATTAA,0.35
18,CTTTATAC,0.264
19,AATATTGA,0.327
20,GGTCGAAC,-0.0987
21,CCGATATA,0.333
